{"source": "ChEMBL document CHEMBL3988442", "about": "“University of Dundee, Small-Polar-MMV Screening Library” (2021)", "note": "In all, about 48,000 compounds went through this assay and about 13,000 (27%) showed an effect of 50% or more. The list shows a part of the results."}
{"tested_on": "Wolbachia pipientis", "experiment": "Anti-Wolbachia Cell-Based Screen", "assay_type": "functional", "parameters": "scale not given: in the data most compounds retested in dose-response had high values", "conditions": "5 µM", "units": {"Percent Effect": "%"}}
{"smiles": "CN(C)C(=O)Cc1nc(CN2CCCC2Cn2cncn2)cs1", "note": "(configuration not stated)", "Percent Effect": -5.183}
{"smiles": "CCOC(=O)Cn1c(=O)c(OCC)nc2cnccc21", "Percent Effect": 100.3}
{"smiles": "c1ccc(N2CCN(Cc3cnc(C4CCCCO4)nc3)CC2)cc1", "note": "(configuration not stated)", "Percent Effect": 50.77}
{"smiles": "CC1(C)CN=C(N2CCN(CC3CCOC3)CC2)S1", "note": "(configuration not stated)", "Percent Effect": 102.4}
{"smiles": "Cc1ccccc1CNC(=O)CN1CCN(Cc2nccn2C)CC1", "Percent Effect": 7.197}
{"smiles": "COc1ccc(CN2C[C@@H](CN(C)C)[C@@H](CO)C2)cc1CN1CCCC1", "Percent Effect": 7.819}
{"smiles": "FC(F)(F)c1ccnc(N2CCCOCC2)c1", "Percent Effect": 1.908}
{"smiles": "CC(=O)Nc1nc(C2CCN(C(=O)Cc3ccccc3)CC2)cs1", "Percent Effect": 87.03}
{"smiles": "CC(C)c1noc(CN(C)C(=O)c2ccccc2-c2nc[nH]n2)n1", "Percent Effect": -15.19}
{"smiles": "CN1CC(c2cc(O)nc(NCc3ccc(Cl)cc3)n2)CC1=O", "note": "(configuration not stated)", "Percent Effect": 70.24}
{"smiles": "O=C(NS(=O)(=O)Cc1ccon1)c1ccsc1", "Percent Effect": -7.233}
{"smiles": "Cc1noc(C)c1CCC(=O)N[C@@H]1CC[C@@H](Oc2cccnc2)[C@@H]1O", "Percent Effect": 106.7}
{"smiles": "CCc1nccn1CCC(=O)N1CC[C@@H](c2sccc2C)[C@H](O)C1", "Percent Effect": -1.934}
{"smiles": "Cc1cccc(C(=O)NCc2ccnc(N(C)C)c2)n1", "Percent Effect": -3.78}
{"smiles": "CN(C)c1nccc(C2CN(S(C)(=O)=O)C2)n1", "Percent Effect": 62.66}
{"smiles": "COc1cc(F)ccc1NC(=O)NCCNC(=O)OC(C)(C)C", "Percent Effect": 3.046}
{"smiles": "CCC1CN(C(=O)c2[nH]nc(C)c2Br)CCO1", "note": "(configuration not stated)", "Percent Effect": -57.1}
{"smiles": "CCn1ccnc1CN1CCCN(CC2CC2)C(C(C)C)C1", "note": "(configuration not stated)", "Percent Effect": -2.193}
{"smiles": "CCC1CN(CCCNS(C)(=O)=O)c2ccccc2O1", "note": "(configuration not stated)", "Percent Effect": -7.766}
{"smiles": "CC(C#N)CSc1ccccc1NCC(=O)NC(C1CC1)C1CC1", "note": "(configuration not stated)", "Percent Effect": -11.19}
{"smiles": "Cn1cnnc1C1CCCN(C(=O)COc2ccccc2Cl)C1", "note": "(configuration not stated)", "Percent Effect": 152.2}
{"smiles": "CN1C[C@@H](C(=O)N2CCCOCC2)[C@@]2(CCc3ccccc3C(=O)N2)C1", "Percent Effect": -5.089}
{"smiles": "Cc1cc2n(n1)CC(CNCc1ccc(-n3cccn3)nc1)CN2", "note": "(configuration not stated)", "Percent Effect": -3.824}
{"smiles": "CN(Cc1nnc(C2CC2)o1)CC1CCCN1c1cccnn1", "note": "(configuration not stated)", "Percent Effect": 15.59}
{"smiles": "CC(C)c1n[nH]c(C2CN(Cc3nnc(C4CC4)o3)CCO2)n1", "note": "(configuration not stated)", "Percent Effect": -9.108}
{"smiles": "O=C(c1ncoc1C1CCCO1)N1CC2(CCCC2)c2ccccc21", "note": "(configuration not stated)", "Percent Effect": -7.876}
{"smiles": "CCOCCCNc1nc(O)cc(C2CC(=O)N(C)C2)n1", "note": "(configuration not stated)", "Percent Effect": -9.932}
{"smiles": "CN(Cc1ccccc1O)C(=O)NC1CCCN(c2ncccn2)C1", "note": "(configuration not stated)", "Percent Effect": -16.23}
{"smiles": "CCNc1ncc(C(=O)N2Cc3nc(C)[nH]c(=O)c3C2)cn1", "Percent Effect": 110.8}
{"smiles": "CO[C@H]1CC[C@H]2[C@H]1OCCN2CCOCc1ccccc1.O=C(O)C(F)(F)F", "Percent Effect": -1.824}
{"smiles": "O=C(CNc1ccc(OC2CCOC2)cc1)NCc1ccc(F)cc1", "note": "(configuration not stated)", "Percent Effect": 77.11}
{"smiles": "Cl.Cl.c1ccc(NCc2cn3c(n2)CNCC3)nc1", "Percent Effect": 6.135}
{"smiles": "CCN(C)C1COC2(CCN(C(=O)c3ccc(Cl)cc3)CC2)C1.O=C(O)C(F)(F)F", "note": "(configuration not stated)", "Percent Effect": -12.32}
{"smiles": "Cc1ccccc1C1CCN(C(=O)CCNC(=O)C(C)(C)C)C1", "note": "(configuration not stated)", "Percent Effect": -3.334}
{"smiles": "CS(=O)(=O)Nc1cnn(Cc2cccc(Cl)c2)c1", "Percent Effect": 81.71}
{"smiles": "CCc1nnc(CNC(=O)c2cc3c(nc2OC)CCC3)s1", "Percent Effect": 18.91}
{"smiles": "CC(=O)N1CCC(n2ccc(-c3cnc(NCC(C)C)nc3)n2)CC1", "Percent Effect": 75.49}
{"smiles": "CC(C)CC(=O)N1CC[C@H]2N(C)CC[C@@]2(C(=O)Nc2cccnc2)CC1.O=C(O)C(F)(F)F.O=C(O)C(F)(F)F", "Percent Effect": 92.3}
{"smiles": "O=C(c1cnccn1)N1CCCC(Cn2cc(C3CC3)nn2)C1", "note": "(configuration not stated)", "Percent Effect": -22.35}
{"smiles": "COc1cccc([C@@H]2CN(C(=O)c3ccc(C)cc3O)C[C@H]2C(=O)O)c1", "Percent Effect": 2.23}
{"smiles": "CCn1c(C(=O)N2CCN(C(=O)NC(C)C)CC2)cc2ccccc21", "Percent Effect": -5.351}
{"smiles": "COc1c(C2CCCN2Cc2c(C)noc2C)c(C)nn1C", "note": "(configuration not stated)", "Percent Effect": -0.2322}
{"smiles": "CC(CO)NS(=O)(=O)c1cccc(C(C)C)c1", "note": "(configuration not stated)", "Percent Effect": -1.865}
{"smiles": "CC(C)c1noc(CN2CCC(C3CCCCCN3S(C)(=O)=O)CC2)n1.Cl", "note": "(configuration not stated)", "Percent Effect": 5.236}
{"smiles": "CCCc1n[nH]c(C2CN(CCCS(C)(=O)=O)CCO2)n1", "note": "(configuration not stated)", "Percent Effect": 8.162}
{"smiles": "CN(CC(=O)Nc1nncs1)CC1CCCN1c1cccnn1", "note": "(configuration not stated)", "Percent Effect": -0.3075}
{"smiles": "FC(F)(F)c1ccccc1CCC1CCCN(Cc2cscn2)C1", "note": "(configuration not stated)", "Percent Effect": 15.59}
{"smiles": "CNC(=O)CNC(=O)c1ccc(-c2scnc2C)nc1", "Percent Effect": 75.09}
{"smiles": "CN(C)C(=O)N1CC[C@@H](O)[C@@H]1Cc1cnn(C)c1", "Percent Effect": 3.844}
{"smiles": "CCc1nc(CN(C)Cc2ncc(-c3cccs3)o2)cs1", "Percent Effect": -9.321}
{"smiles": "COC1CCN(C(=O)C2CCCC2)CC(=O)N(C)c2ccccc21", "note": "(configuration not stated)", "Percent Effect": 111}
{"smiles": "COc1ccc(-c2cc(CN)ccc2F)c(OC)c1OC", "Percent Effect": 2.502}
{"smiles": "CC(O)(CN1CCC(O)CC1)c1cccc(C(F)(F)F)c1", "note": "(configuration not stated)", "Percent Effect": 104.1}
{"smiles": "CCS(=O)(=O)N1CCc2c(COCc3ccncc3)cncc2C1", "Percent Effect": 118.3}
{"smiles": "CC(C)NC(=O)[C@@H]1C[C@H](N)CN1C(=O)c1cc2ccccc2[nH]c1=O", "Percent Effect": -13.02}
{"smiles": "CC(C)N1CCN(S(=O)(=O)c2ncn(C)c2Cl)CC1", "Percent Effect": 22.53}
{"smiles": "CN(CCC#N)C(=O)CN1CCCC1c1cccs1", "note": "(configuration not stated)", "Percent Effect": -24.43}
{"smiles": "CCN(CC)Cc1nc2c(o1)CN(C(=O)c1ccc3ncccc3c1)C2", "Percent Effect": -8.46}
{"smiles": "CCNC(=O)CCC(=O)N1CCC(Oc2cc(C)ccc2C)CC1", "Percent Effect": 108}
{"smiles": "CCCC(O)CN1CC(C)(C)CN(C(=O)c2ccccc2)CC1=O", "note": "(configuration not stated)", "Percent Effect": 122.4}
{"smiles": "CCCN1CCN(Cc2nc3ccccc3[nH]2)[C@H]2CS(=O)(=O)C[C@H]21", "Percent Effect": -8.969}
{"smiles": "c1cncc(O[C@H]2COCCN(CC3CC3)C2)c1", "Percent Effect": -6.13}
{"smiles": "Cc1nn(C)c(C)c1C1CCCN1C(=O)CCCn1cccn1", "note": "(configuration not stated)", "Percent Effect": 12.2}
{"smiles": "Cc1cc(C)n(CC2CCCN2CC(=O)N(C)C)n1", "note": "(configuration not stated)", "Percent Effect": -0.9617}
{"smiles": "Cc1cccc(C(=O)N2CCCN(Cc3cscn3)CC2)c1", "Percent Effect": 101.4}
{"smiles": "CNC(=O)c1cc2c(nc1N(C)C)CCN(C)CC2.O=C(O)C(F)(F)F.O=C(O)C(F)(F)F", "Percent Effect": 0.7225}
{"smiles": "CC(C)(C)c1cn2nc(N3CCCC3Cn3cccn3)sc2n1", "note": "(configuration not stated)", "Percent Effect": 7.986}
{"smiles": "Cc1ccc(CN2CC[C@H]3OCC[C@@H](C(=O)NCC4CC4)[C@@H]3C2)o1", "Percent Effect": -3.1}
{"smiles": "Cc1ncccc1CNc1ccc(OCCO)nc1", "Percent Effect": -18.76}
{"smiles": "CC(Nc1ccc(Oc2cccc(C#N)c2)cc1)C(=O)NC1CC1", "note": "(configuration not stated)", "Percent Effect": 1.244}
{"smiles": "CC(C)c1nc(C2CCCN2CC(=O)N2CCNC2=O)no1", "note": "(configuration not stated)", "Percent Effect": 0.9306}
{"smiles": "CC(C)C(=O)N1CCc2nc(C(=O)Nc3cccnc3)sc2CC1", "Percent Effect": 0.3042}
{"smiles": "O=c1[nH]c(N2CCCCC2)nc2c1CCN(Cc1cccnc1)C2", "Percent Effect": 95.47}
{"smiles": "Cc1ccc(-c2nc(CCNCc3ccncc3)co2)cc1", "Percent Effect": 83.41}
{"smiles": "CC(C)(C)c1ccn(C2(C(=O)O)CCN(c3ccncc3F)CC2)n1", "Percent Effect": 0.05232}
{"smiles": "CCc1ccc(S(=O)(=O)Nc2c(C)cccc2C(=O)O)s1", "Percent Effect": -3.804}
{"smiles": "O=C(Cc1ccon1)Nc1cncc(Br)c1O", "Percent Effect": -6.673}
{"smiles": "CCc1nc2n(n1)CC(NCC(=O)Nc1ccc(Cl)cn1)CC2", "note": "(configuration not stated)", "Percent Effect": -9.728}
{"smiles": "CCN1CCOC(CNCc2cccc(OCc3ccccn3)c2)C1", "note": "(configuration not stated)", "Percent Effect": 99.3}
{"smiles": "CCCn1ncc(C(=O)N2CCC(N3CCCCC3)CC2)c1C", "Percent Effect": -9.333}
{"smiles": "OC(CN(Cc1ccccc1)Cc1ccncc1)c1ccco1", "note": "(configuration not stated)", "Percent Effect": 6.092}
{"smiles": "NC(=O)C1CN(C(=O)C2(c3ccc(F)cc3F)CCCC2)CCO1", "note": "(configuration not stated)", "Percent Effect": -8.523}
{"smiles": "C[C@@H]1CN(C(=O)CCc2cnn(C)c2)C[C@@]1(O)C1CCC1", "Percent Effect": -2.131}
{"smiles": "C=C/C=c1\\c(=C/C)oc2c(NCc3ccccc3)ncnc12", "Percent Effect": 107.1}
{"smiles": "Cc1nc(C)c(C(=O)Nc2cnn(CC(=O)NC3CCCC3)c2)s1", "Percent Effect": 111.4}
{"smiles": "Cc1n[nH]c(C)c1CCC(=O)NCC1CCOc2ccccc2C1", "note": "(configuration not stated)", "Percent Effect": -7.064}
{"smiles": "CNC(=O)[C@@]12CCO[C@@H]1CCN(S(=O)(=O)c1cccc(F)c1)C2", "Percent Effect": -9.413}
{"smiles": "Cl.Cn1cc(CN2CCN(CC3(c4ccccc4)CC3)CC2)cn1", "Percent Effect": 82.02}
{"smiles": "Cc1cc(CN2CCC(C3CCN(CCc4ccccc4)CC3)C2)[nH]n1", "note": "(configuration not stated)", "Percent Effect": -2.584}
{"smiles": "Cc1cc(C(=O)N(Cc2c(C)nn(C)c2C)C(C)C)nc(C)n1", "Percent Effect": 12.98}
{"smiles": "CN(Cc1noc(C2CC2)n1)C1CCN(Cc2ccncc2)C1", "note": "(configuration not stated)", "Percent Effect": -0.4709}
{"smiles": "Cc1cc(C)n(-c2cncc(N3CCN(C(=O)CN(C)C)CC3)n2)n1", "Percent Effect": -21.39}
{"smiles": "COc1ccc(CN2CCCn3cnc(COC(C)C)c3C2)cc1.O=C(O)C(F)(F)F", "Percent Effect": 23.92}
{"smiles": "CC1(C(=O)N2CCN(c3cnccn3)CC2)CNCCO1", "note": "(configuration not stated)", "Percent Effect": 114.6}
{"smiles": "CN1CCC(Cc2noc(-c3cn(Cc4ccccc4Cl)nn3)n2)CC1", "Percent Effect": 21.53}
{"smiles": "Cc1cccc2c(=O)n(C(C)Cc3cccnc3)cnc12", "note": "(configuration not stated)", "Percent Effect": 5.15}
{"smiles": "Cc1nn2c(N3CCC(O)CC3)cc(-c3ccccc3)nc2c1C", "Percent Effect": 1.799}
